# Measurements published in the supplement of paper PMC8728848.
# This excerpt belongs to a sample that is enriched for the strongest signals.
# Assays:
# Experiment in all cases: glycan array binding signal (z-score within array); higher = stronger binding
# Settings in all cases: glycan notation: IUPAC condensed, linker removed
# Gal3S(b1-3)GalNAc = target: Gal3S(b1-3)GalNAc
# Summary of the method: (§1)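 From the Consortium for Functional Glycomics database, 3228 arrays were curated, keeping only those whose protein sequence was available. Binding is given as a within-array Z-score averaged across arrays sharing a protein sequence and across linkers. Negative Z-scores can be read as non-binding.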
# Gal3S6S(b1-4)GlcNAc = target: Gal3S6S(b1-4)GlcNAc
# Summary of the method: as §1
# Gal4S(b1-4)GlcNAc = target: Gal4S(b1-4)GlcNAc
# Summary of the method: as §1
# Gal6S(b1-4)GlcNAc = target: Gal6S(b1-4)GlcNAc
# Summary of the method: as §1
# GalNAc(b1-3)Gal = target: GalNAc(b1-3)Gal
# Summary of the method: as §1
# [1] = target: GalNAc(b1-3)Gal(a1-6)Gal(b1-4)Glc
# Summary of the method: as §1
# GalNAc6S(b1-4)GlcNAc = target: GalNAc6S(b1-4)GlcNAc
# Summary of the method: as §1
# [2] = target: Glc(a1-4)Glc(a1-4)Glc(a1-4)Glc
# Summary of the method: as §1
# [3] = target: GlcA3S(b1-3)Gal(b1-4)GlcNAc(b1-2)Man
# Summary of the method: as §1
# [4] = target: GlcNAc(a1-3)Gal(b1-4)GlcNAc
# Summary of the method: as §1
# [5] = target: GlcNAc(a1-4)Gal(b1-4)GlcNAc
# Summary of the method: as §1
# [6] = target: GlcNAc(b1-2)[GlcNAc(b1-6)]Man(a1-6)[GlcNAc(b1-4)][GlcNAc(b1-2)Man(a1-3)]Man(b1-4)GlcNAc(b1-4)GlcNAc
# Summary of the method: as §1
# GlcNAc(b1-3)Fuc = target: GlcNAc(b1-3)Fuc
# Summary of the method: as §1
# [7] = target: GlcNAc(b1-3)Gal(b1-4)GlcNAc(b1-3)Gal(b1-4)GlcNAc(b1-2)Man(a1-3)[GlcNAc(b1-3)Gal(b1-4)GlcNAc(b1-3)Gal(b1-4)GlcNAc(b1-2)Man(a1-6)]Man(b1-4)GlcNAc(b1-4)[Fuc(a1-6)]GlcNAc
# Summary of the method: as §1
# [8] = target: GlcNAc(b1-3)Gal(b1-4)GlcNAc(b1-3)Gal(b1-4)GlcNAc(b1-3)Gal(b1-4)GlcNAc(b1-2)[GlcNAc(b1-3)Gal(b1-4)GlcNAc(b1-3)Gal(b1-4)GlcNAc(b1-3)Gal(b1-4)GlcNAc(b1-6)]Man(a1-6)[GlcNAc(b1-3)Gal(b1-4)GlcNAc(b1-3)Gal(b1-4)GlcNAc(b1-3)Gal(b1-4)GlcNAc(b1-2)Man(a1-3)]Man(b1-4)GlcNAc(b1-4)[Fuc(a1-6)]GlcNAc
# Summary of the method: as §1
# Kdn(a2-3)Gal(b1-3)GlcNAc = target: Kdn(a2-3)Gal(b1-3)GlcNAc
# Summary of the method: as §1
# [9] = target: Man(a1-2)Man(a1-3)[Man(a1-2)Man(a1-6)]Man
# Summary of the method: as §1
# Neu5Ac(a2-3)Gal = target: Neu5Ac(a2-3)Gal
# Summary of the method: as §1
# [10] = target: Neu5Ac(a2-3)Gal(b1-3)GalNAc6S
# Summary of the method: as §1
# [11] = target: Neu5Ac(a2-3)Gal(b1-4)GlcNAc(b1-2)Man
# Summary of the method: as §1
# [12] = target: Neu5Ac(a2-3)Gal(b1-4)GlcNAc(b1-3)Gal
# Summary of the method: as §1
# [13] = target: Neu5Ac(a2-3)Gal(b1-4)GlcNAc(b1-3)Gal(b1-4)GlcNAc(b1-2)Man(a1-3)[Neu5Ac(a2-3)Gal(b1-4)GlcNAc(b1-3)Gal(b1-4)GlcNAc(b1-2)Man(a1-6)]Man(b1-4)GlcNAc(b1-4)GlcNAc
# Summary of the method: as §1
# [14] = target: Neu5Ac(a2-3)Gal(b1-4)GlcNAc(b1-3)GalNAc
# Summary of the method: as §1
# [15] = target: Neu5Ac(a2-3)Gal(b1-4)GlcNAc6S
# Summary of the method: as §1
# [16] = target: Neu5Ac(a2-3)Gal(b1-4)[Fuc(a1-3)]GlcNAc(b1-6)[Neu5Ac(a2-3)Gal(b1-3)]GalNAc
# Summary of the method: as §1
# [17] = target: Neu5Ac(a2-6)Gal(b1-4)GlcNAc(b1-3)Gal(b1-4)GlcNAc(b1-3)Gal(b1-4)GlcNAc(b1-2)Man(a1-3)[Neu5Ac(a2-6)Gal(b1-4)GlcNAc(b1-3)Gal(b1-4)GlcNAc(b1-3)Gal(b1-4)GlcNAc(b1-2)Man(a1-6)]GalNAc
# Summary of the method: as §1
# [18] = target: Neu5Ac(a2-6)Gal(b1-4)GlcNAc6S
# Summary of the method: as §1
# Neu5Ac(a2-8)Neu5Ac = target: Neu5Ac(a2-8)Neu5Ac
# Summary of the method: as §1
# [19] = target: Neu5Ac(a2-8)Neu5Ac(a2-3)Gal(b1-4)GlcNAc
# Summary of the method: as §1
# [20] = target: Neu5Ac(a2-8)Neu5Ac(a2-3)[GalNAc(b1-4)]Gal(b1-4)Glc
# Summary of the method: as §1
binder,measurement,setting,value
"SspB A3vp1 (Streptococcus gordonii), Q54186 (protein) MTNEADYQAKLAAYQTELARVQKANADAKATYEKAVEDNKAKNAAIKAENEEIKQRNAVAKTDYEAKLAKYEADLAKYKKEFAAYTAALAEAESKKKQDGYLSEPRSQSLNFKSEPNAIRTIDSSVHQYGQQELDALVKSWGISPTNPDRKKSRAYSYFNAINSNNTYAKLVLEKDKPVDVTYTGLKNSSFNGKKISKVVYTYTLKETGFNDGTKMTMFASSDPTVTAWYNDYFTSTNINVKVKFYDEEGQLMNLTGGLVNFSSLNRGNGSGAIDKDAIESVRNFNGRYIPISGSSIKIHENNSAYADSSNAEKSLGARWNTSEWDTTSSPNNWYGAIVGEITQSEISFNMASSKSGNIWFAFNSNINAIGVPTKPVAPTAPTQPMYETEKPLEPAPVAPSYENEPTPPVKTPDQPEPSKPAAALEHHHHHH",glycan array binding signal (z-score),Gal3S(b1-3)GalNAc,0.06
same,glycan array binding signal (z-score),Gal3S6S(b1-4)GlcNAc,-0.52
same,glycan array binding signal (z-score),Gal4S(b1-4)GlcNAc,0.061
same,glycan array binding signal (z-score),Gal6S(b1-4)GlcNAc,-0.624
same,glycan array binding signal (z-score),GalNAc(b1-3)Gal,0.001
same,glycan array binding signal (z-score),[1],0.652
same,glycan array binding signal (z-score),GalNAc6S(b1-4)GlcNAc,-0.623
same,glycan array binding signal (z-score),[2],-0.964
same,glycan array binding signal (z-score),[3],-1.19
same,glycan array binding signal (z-score),[4],-0.25
same,glycan array binding signal (z-score),[5],-0.84
same,glycan array binding signal (z-score),[6],-0.233
same,glycan array binding signal (z-score),GlcNAc(b1-3)Fuc,-0.426
same,glycan array binding signal (z-score),[7],1.62
same,glycan array binding signal (z-score),[8],-0.133
same,glycan array binding signal (z-score),Kdn(a2-3)Gal(b1-3)GlcNAc,-0.933
same,glycan array binding signal (z-score),[9],-0.889
same,glycan array binding signal (z-score),Neu5Ac(a2-3)Gal,-0.167
same,glycan array binding signal (z-score),[10],-0.287
same,glycan array binding signal (z-score),[11],1.88
same,glycan array binding signal (z-score),[12],-0.803
same,glycan array binding signal (z-score),[13],3.69
same,glycan array binding signal (z-score),[14],-0.47
same,glycan array binding signal (z-score),[15],-0.678
same,glycan array binding signal (z-score),[16],5.21
same,glycan array binding signal (z-score),[17],1.36
same,glycan array binding signal (z-score),[18],-0.165
same,glycan array binding signal (z-score),Neu5Ac(a2-8)Neu5Ac,-0.582
same,glycan array binding signal (z-score),[19],-1.25
same,glycan array binding signal (z-score),[20],-0.166
